Our source for the inhibition values is PubChem BioAssay AID602405 (Broad Institute, 2012).

Each structure is given as a SMILES string. Among all 360,000 compounds or so, about 350 (0.097%) were called active. The entries come from a sample that favours actives as a whole. A number with no mark means an inactive call. Cut-off read from the data, not from the text of the source: active = inhibition above about 16% (passing the limit was not always enough); inconclusive = no clear call, values can overlap the other calls; inactive = below that.

In this assay the test system is UDP-N-acetylbacillosamine N-acetyltransferase PglD (Campylobacter jejuni). The assay can be described thus: blockers of PglD enzyme activity – biochemical, DTNB colorimetric, single point, primary screen (AID 602405). The following applies: purified PglD enzyme, DTNB colorimetric CoA detection; at 12.5 µM; hits give high values.
In general, inhibition refers to the change of the read-out against control, counted positive when it falls. As to `CC(=CCOc1ccc2ccc(=O)oc2c1)C1=CC(=O)C(C)(C)O1`, the inhibition was 2.27%. For `O=C(O)[C@H]1[C@H](CO)[C@H]2Cn3c(cccc3=O)[C@@H]1N2C(=O)c1ccccc1`, the inhibition is 3.27%.

On to `O=C(Cc1ccncc1)N1CCCCN2[C@@H](CO)[C@H](c3ccc(-c4ccncc4)cc3)[C@@H]2C1`, for which the inhibition was 18.4% (active). The value for `C/C=C/c1ccc([C@H]2[C@H](CO)N3CCCCN(C(=O)Cc4ccncc4)C[C@@H]23)cc1` was 4.91%; that for `COc1ccc(-c2ccc([C@H]3[C@H](CO)N4CCCCN(C(=O)Cc5ccncc5)C[C@@H]34)cc2)cc1` was 2.61%; that for `COC(=O)[C@H]1[C@H](CO)[C@H]2Cn3c(cccc3=O)[C@H]2N1CC1CC1` was 3.33%.

Turning to `c1ccc2sc(N3CCNCC3)nc2c1`, the inhibition is 53.7% (active).

With `c1ccc2sc(C3CCCNC3)nc2c1` (stereo not given), the inhibition is 3.32%. In the case of `C[C@H](CO)N1C[C@H](C)[C@H](CN(C)C(=O)Oc2ccc3ccccc3c2)OCc2cnnn2CCCC1=O`, the inhibition was -0.0925%. In the case of `COC(=O)[C@H]1[C@H](CO)[C@H]2Cn3c(ccc(-c4ccccc4F)c3=O)[C@@H]1N2C(=O)C1CCC1`, the inhibition is -2.57%.
